Each structure is given as a SMILES string. Records with an inconclusive call do not appear. The source made the active and inactive calls. The call rests on the fitted dose curve; in most records, active means well fitted cell-killing curve with a large enough effect in the repeat runs; inconclusive means weak or mixed curves, or effect the other way; inactive means no such curve, though single readings can be large or run the other way.

This test in a line: qHTS assay to identify small molecule antagonists of the retinoid-related orphan receptor gamma (ROR-gamma) signaling pathway - cell viability counter screen (AID 1159520). Further: nearly all actives have a fitted effect of over 50% in size. As to conditions: Tet-on RORgamma CHO cells viability, ATP luminescence, 16 h; series mostly up to 92.4 µM. From the text: U.S. Tox21 Program National Center for Advancing Translational Sciences [NCATS] NIH Chemical Genomics Center [NCGC] U.S. Environmental Protection Agency [EPA] National Institutes of Environmental Health Sciences [NIEHS] National Toxicology Program [NTP] U.S. Food and Drug Administration [FDA] Tox21 Assay Overview: Nuclear steroid hormone receptors are involved in many biological processes including inflammatory responses, cell proliferation, and apoptosis. Environmental factors or compounds disrupting these nuclear receptor pathways and gene expression may promote susceptibility to immunotoxicants and autoimmune diseases. One important group of these expression factors are the retinoid-related orphan receptors. To assess compounds that may interfere with the retinoid-related orphan receptor gamma (ROR-gamma) transcription factor, a cell-based luciferase assay was used. The CHO cell-based assay utilizes a TET-inducible ROR expression factor and ROR response element-LUC reporter gene. Reporter gene activity was induced using Doxycycline Hyclate and measured after 16 hr incubation. Tet-on ROR gamma CHO cells were used to screen against the Tox21 10K compound library for cytotoxicity by measuring the viability of the cells based on the quantitation of the ATP.
Tox21 Assay Protocol Summary: Tet-on ROR gamma CHO cells were dispensed at 1,000 cells in 4 uL of culture medium per well into white wall/solid bottom 1536-well plates using a Multidrop Combi (Thermo Scientific, Waltham, MA) dispenser. Following incubation at 37 C and 5% CO2 for 4 hr, 23 nL of compounds dissolved in DMSO, positive controls or DMSO only were transferred by a Pintool station (Kalypsys, San Diego, CA) and after 2 hr incubation at 37 C, one ul of 1 uM (final concentration) of Doxycycline Hyclate was added to all the wells by using a Flying Reagent Dispenser (FRD) (Aurora Discovery, San Diego, CA). After 16 hr incubation at 37 C and 5% CO2, 5 uL of CellTiter-Glo reagent (Promega Corporation, Madison, WI) was added to each assay plate using FRD. After 30 min incubation at room temperature, luminescence was quantified on a ViewLux plate reader (Perkin Elmer, Waltham, MA).
In general terms: qHTS replaces the single test concentration by a dilution series.
For `CCOC(=O)C(C)(C)Oc1ccc(Cl)cc1`, the call was inactive.
Take `O=c1c(-c2ccc(O)cc2)coc2cc(O)cc(O)c12`: the outcome was inactive.
In the case of `C#C[C@]1(O)CC[C@H]2[C@@H]3CCC4=CC(=O)CC[C@@H]4[C@H]3CC[C@@]21CC`, the call was inactive.
For `CCCCCCCC(=O)OCC(O)CO` (stereo not given) the value was “inactive”.
For `NCCNc1cccc2ccccc12` the value was “inactive”.
`N[C@@H](Cc1c[nH]c2ccc(O)cc12)C(=O)O`: the compound was called inactive.
The result for `Nc1ccc(N=Nc2ccccc2)c(N)n1` reads “inactive”.
Regarding `COC(=O)c1ccc(O)cc1`, the compound was classed as inactive.
On to `C[C@]12CC[C@@H]3c4ccc(O)cc4C[C@@H](CCCCCCCCCS(=O)CCCC(F)(F)C(F)(F)F)[C@H]3[C@@H]1CC[C@@H]2O` (stereo not given in full), for which the compound was classed as inactive.
The result for `O=C(O)CCCCC1CCSS1` (stereo not given) reads “inactive”; that for `Nc1cccc(N)c1`, “inactive”; that for `CCCCCCCCCCCCCCCCCC(=O)OCC(O)CO` (stereo not given), “inactive”.
As to `CCN1CCCC1=O`, the compound was classed as inactive.
For `O=C(O)Cc1cccc2ccccc12` the value was “inactive”; for `CC(C)Cc1ccc(C(C)C(=O)O)cc1` (stereo not given), “inactive”; for `C1CNCCN1`, “inactive”.
With `CCN(CC)CCOC(=O)c1ccc(N)cc1`, the call was inactive.
The result for `O=C1CCCCCN1` reads “inactive”; that for `Cc1c(N(C)C)c(=O)n(-c2ccccc2)n1C`, “inactive”; that for `COCC(C)N` (stereo not given), “inactive”.
For the compound `COc1ccc(C(=O)c2ccccc2)c(O)c1`, the compound was classed as inactive.
The result for `CC(C)(C)NCC(O)c1ccc(O)c(CO)c1` (stereo not given) reads “inactive”; that for `C=CCOC(=O)CC(C)C`, “inactive”; that for `C[C@]12CC[C@@H]3c4ccc(O)cc4CC[C@H]3[C@@H]1CCC2=O`, “inactive”.
The result for `CC(C)CC(C)CC(O)CC(C)C` (stereo not given) reads “inactive”; that for `NC(=O)N1c2ccccc2C=Cc2ccccc21`, “inactive”.
The result for `Cc1ccc(O)c(-n2nc3ccccc3n2)c1` reads “inactive”; that for `CCCCOCCOCCOC(C)=O`, “inactive”.
Consider `Cc1cccc2ccccc12`, for which the compound was classed as inactive.
For `CCCCOC(=O)CCCCCCCCC(=O)OCCCC` the value was “inactive”; for `C[C@]12C[C@H](O)[C@H]3[C@@H](CCC4=CC(=O)CC[C@@]43C)[C@@H]1CC[C@@H]2C(=O)CO`, “inactive”; for `CC1=NN(c2ccccc2)C(=O)C1`, “inactive”.
For `Cc1cccc(C)c1O` the value was “inactive”.
Regarding `CN(C)C=O`, the outcome was inactive.
In the case of `COCCOCCOC`, the outcome was inactive.
For `c1ccc2[nH]c(-c3cscn3)nc2c1` the value was “inactive”.
The result for `COC1=CC(=O)C[C@@H](C)[C@]12Oc1c(Cl)c(OC)cc(OC)c1C2=O` reads “inactive”; that for `CCCCCCCCCCCCCC(=O)OC(C)C`, “inactive”; that for `O=C(O)CN(CC(=O)O)CC(=O)O`, “inactive”.
For `CC(=O)c1ccc(S(=O)(=O)NC(=O)NC2CCCCC2)cc1` the value was “inactive”.
